Experimental data as given in PubChem BioAssay (EPA / NIEHS).
Records with an inconclusive call do not appear. Activity calls are given as the source filed them. Rule for the calls, unless noted: active = hit-call score of the fitted dose curve at least 0.9, where 1 is the maximum; inconclusive = response in the unintended direction; inactive = score below 0.9.

Target: X-box-binding protein 1 (Homo sapiens) (UniProt P17861)
Experiment: ATG_Xbp1_CIS: Attagene CIS-FACTORIAL HepG2 Assay for human X-box Binding Protein 1 (XBP1) (AID 2282972; active = hit-call score of the fitted dose curve at least 0.9, where 1 is the maximum; inactive = score below 0.9)
Settings: HepG2 XBP1 cis-element reporter, Attagene multiplex; actives raise or lower the signal
How it was run: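 After a 24-hour chemical exposure of HepG2 cells carrying cis-regulated reporters, reporter mRNA levels are assessed. Quantification uses RT-PCR, 6-FAM labelling and capillary electrophoresis. Gain- or loss-of-signal is fitted against DMSO.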

X-box-binding protein 1 (Homo sapiens), sequence (P17861 whole entry, looked up): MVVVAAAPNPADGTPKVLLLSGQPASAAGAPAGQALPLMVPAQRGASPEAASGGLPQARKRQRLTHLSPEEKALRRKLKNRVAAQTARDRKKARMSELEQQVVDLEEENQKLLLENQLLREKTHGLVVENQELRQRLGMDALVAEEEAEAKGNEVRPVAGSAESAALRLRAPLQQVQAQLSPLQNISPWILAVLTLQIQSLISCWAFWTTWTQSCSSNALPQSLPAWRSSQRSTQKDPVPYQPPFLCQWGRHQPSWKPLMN

| Compound | outcome | AC50 |
| --- | --- | --- |
| COc1ccc(C#N)cc1 | inactive |  |
| OCC(F)(F)C(F)(F)C(F)(F)C(F)(F)C(F)(F)C(F)(F)C(F)(F)C(F)(F)C(F)(F)C(F)(F)C(F)(F)F | inactive |  |
| C=CC(=O)OCCC(F)(F)C(F)(F)C(F)(F)C(F)(F)C(F)(F)C(F)(F)F | inactive |  |
| O=C(Nc1ccc(Cl)c(Cl)c1)c1cc(Cl)cc(Cl)c1O |  | 1.72 µM (active) |
| CCOC(=O)CN[C@@H](C(=O)N1CC[C@H]1C(=O)NCc1ccc(/C(N)=N/O)cc1)C1CCCCC1 | inactive |  |
| C=COC(=O)C(C)(C)CCCCCC | inactive |  |
| Cc1cc(C(=C2C=CC(=Nc3ccc(S(=O)(=O)O)cc3)C=C2)c2ccc(Nc3ccc(S(=O)(=O)O)cc3)cc2)cc(S(=O)(=O)O)c1N | inactive |  |
| CCC(C)c1ccccc1O (stereo unspecified) | inactive |  |

Tested on: not listed separately
Experiment: ATG_M_19_TRANS: Attagene TRANS-FACTORIAL HepG2 Assay for M19 Transcription Factor (Internal Marker) (AID 2282974)
Settings: HepG2 Attagene TRANS-FACTORIAL M19 internal marker reporter
How it was run: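 Gain-of-signal in reporter mRNA, relative to DMSO, was scored from capillary electrophoresis fluorescence. HepG2 cells carried transiently transfected multiple reporter transcription units and were incubated with test chemicals for 24 h.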

| Compound | outcome |
| --- | --- |
| CC(C)(C)c1ccc(CCC=O)cc1 | inactive |
| NNc1nc(-c2ccc([N+](=O)[O-])cc2)cs1 | inactive |
| CCCCc1ccc2ccccc2c1S(=O)(=O)O | inactive |
| Nc1cc(Cl)c(-c2cc(Cl)c(N)cc2Cl)cc1Cl | inactive |
| c1cnc2c(c1)ccc1cccnc12 | inactive |
| CCC(C)c1nccnc1OC (stereo unspecified) | inactive |
| Cc1cc(=O)oc2cc(O)ccc12 | inactive |
| Oc1cc2ccccc2cc1O | inactive |
| CC(C)C=O | inactive |
| CCOC=C(C(=O)OCC)C(=O)OCC | inactive |
| CCC(=O)C=Cc1ccc(OC)cc1 | inactive |
| CCCCCCCCC(C)=O | inactive |
| C=CCOCC(CO)(CO)CO | inactive |
| CCc1cccc(CC)c1NC(=O)C(=O)O | inactive |
| O=P(O)(O)CCC(F)(F)C(F)(F)C(F)(F)C(F)(F)C(F)(F)C(F)(F)C(F)(F)C(F)(F)F | inactive |
| Clc1ccc(Nc2nnc(Cc3ccncc3)c3ccccc23)cc1 | inactive |
| CC(=O)CC(C)C | inactive |
| Cc1ccc(N=Nc2c(O)ccc3ccccc23)c(C)c1 | inactive |
| CCC(C)c1ccccc1O (stereo unspecified) | inactive |

Tested on: not listed separately
Experiment: ATG_GAL4_TRANS: Attagene TRANS-FACTORIAL HepG2 Assay for GAL4 (Internal Marker) (AID 2282976)
Settings: HepG2 Attagene TRANS GAL4 internal marker reporter
How it was run: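 In transfected human HepG2 liver cells dosed 24 h, GAL4 reporter mRNA serves as a baseline marker. Detection by RT-PCR with fluorescent capillary electrophoresis, activity fitted upward relative to DMSO.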

| Compound | outcome |
| --- | --- |
| CCC(C)c1nccnc1OC (stereo unspecified) | inactive |
| FC(F)(F)N1C(F)(F)C(F)(F)OC(F)(F)C1(F)F | inactive |
| CC(C)C=O | inactive |
| CCOC=C(C(=O)OCC)C(=O)OCC | inactive |
| CCc1cccc(CC)c1NC(=O)C(=O)O | inactive |
| CC[N+](CC)(CC)Cc1ccccc1 | inactive |
| Oc1cccc2c(O)cccc12 | inactive |
| O=P(O)(O)CCC(F)(F)C(F)(F)C(F)(F)C(F)(F)C(F)(F)C(F)(F)C(F)(F)C(F)(F)F | inactive |
| O=C(F)C(F)(F)C(F)(F)C(F)(F)C(=O)F | inactive |
| COc1ccc(C#N)cc1 | inactive |
| C=CC(=O)OCCC(F)(F)C(F)(F)C(F)(F)C(F)(F)C(F)(F)C(F)(F)F | inactive |
| CCOC(=O)CN[C@@H](C(=O)N1CC[C@H]1C(=O)NCc1ccc(/C(N)=N/O)cc1)C1CCCCC1 | inactive |
| CC(=O)CC(C)C | inactive |
| CCC(C)c1ccccc1O (stereo unspecified) | inactive |
